DT40 TDP1 no CPT: qHTS for Inhibitors of human tyrosyl-DNA phosphodiesterase 1 (TDP1): qHTS in cells in absence of CPT; DT40 Tdp1-/- hTDP1 cells, no CPT, ATP luminescence, 48 h; Potency, µM (top dose mostly 46.2 µM), for inactives: at the highest dose activity change, negative = growth inhibition, hits mostly inhibitors; 420,000 compounds, 15% hits; also: potency is read from the fitted curve at half-maximal effect; nearly all actives have a fitted effect of over 55% in size
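DT40 Tdp1-/-;hTDP1 cells, no CPT (DMSO vehicle only), 400 cells/well; compounds pin-transferred; ≥48 hr, 37 °C; CellTiter-Glo 30 min RT dark, luminescence read.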
IL-1B inflam inh: blocks inflammasome-driven IL-1 beta release; THP-1 LPS/ATP IL-1B secretion, AlphaLISA, 16 h; hits give low values; activity change, % at 57.5 µM; 360,000 compounds, 4.7% hits; in the data active = activity change below about -50%; inconclusive = mostly about -30% to -49%
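Secreted IL-1B measured by AlphaLISA bead assay after 16 h compound exposure of THP-1 cells; compounds (final up to 57.5 uM) added 1 h before LPS (250 ng/mL) and ATP (1.25 mM) stimulation; lower signal means less secretion.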
RORgamma inh: ROR gamma (mouse) transcription inhibition | P51450 | Drosophila S2 Gal4-RORgamma UAS-luciferase reporter, 20 h | Potency, µM (highest dose often 53.6 µM), without a hit: at the top dose activity change, negative = inhibition, most hits filed as inhibitors | 310,000 compounds, 5.4% hits | AID 2551; also: potency is read from the fitted curve at half-maximal effect; nearly all actives have a fitted effect of over 60% in size
Target sequence (P51450 whole entry, looked up, the tested form may be a part): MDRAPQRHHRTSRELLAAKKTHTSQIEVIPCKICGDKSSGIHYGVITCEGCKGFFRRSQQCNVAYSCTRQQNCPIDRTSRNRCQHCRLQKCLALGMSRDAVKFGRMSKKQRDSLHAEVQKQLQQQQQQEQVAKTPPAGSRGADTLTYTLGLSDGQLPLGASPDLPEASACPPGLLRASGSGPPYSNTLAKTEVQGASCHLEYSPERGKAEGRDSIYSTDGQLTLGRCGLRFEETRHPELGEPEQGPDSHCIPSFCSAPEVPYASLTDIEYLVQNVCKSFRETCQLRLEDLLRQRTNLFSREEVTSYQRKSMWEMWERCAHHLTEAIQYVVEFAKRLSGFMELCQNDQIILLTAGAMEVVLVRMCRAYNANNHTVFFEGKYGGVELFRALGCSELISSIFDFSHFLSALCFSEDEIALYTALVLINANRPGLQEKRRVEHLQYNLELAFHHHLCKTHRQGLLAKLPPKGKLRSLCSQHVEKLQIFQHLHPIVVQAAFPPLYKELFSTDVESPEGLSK
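Drosophila S2 cells stably expressing Gal4-DBD/mouse RORγ fusion under metallothionein promoter plus UAS-luciferase; compound 1 h, then 700 uM CuSO4 induction for 20 h at ambient temperature; inhibition read as reduced luminescence.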
Gal4-VP16 FLuc: counter-screen for ROR gamma inhibitors: Gal4-VP16 reporter. 310,000 compounds, 3.5% hits. Potency, µM (top dose mostly 53.6 µM), for inactives: at the highest dose activity, negative = inhibition, most hits filed as inhibitors. AID 2546. Drosophila S2 Gal4-VP16 UAS-luciferase, luminescence, 20 h;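 also: Gal4-VP16 expression switched on by copper sulfate through the metallothionein promoter; potency is read from the fitted curve at half-maximal effect; nearly all actives have a fitted effect of over 50% in size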
LDHA inh: blocks human lactate dehydrogenase A; P00338; purified LDHA, NADH/diaphorase-resazurin fluorescence; hits give low values; activity change, % (values are at about 110 or 230 µM); 480,000 compounds, 0.15% hits; AID 1347041; in the data active = activity change below about -30%; inconclusive = mostly about -25% to -30%;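 also: plate controls were DMSO wells for no effect and wells without enzyme for full effect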
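Human LDH5 at 2 nM final in Tris HCl pH 7.4 with 0.06 mM NADH and 0.2 mM pyruvate, reacted 5 minutes at room temperature. Remaining NADH coupled via diaphorase/resazurin; resorufin fluorescence read at 0 and 20 minutes, normalized to enzyme-free and DMSO wells.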
DT40 TDP1 CPT: DT40-hTDP1 cell growth loss with CPT; chicken DT40 Tdp1-/-;hTDP1 cells + 20 nM CPT, ATP luminescence, 48 h; Potency, µM (doses to about 46.2 µM), without a hit: at the top dose activity change, negative = growth inhibition, actives largely listed as inhibitors; 420,000 compounds, 12% hits; also: potency is read from the fitted curve at half-maximal effect; nearly all actives have a fitted effect of over 55% in size
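Chicken DT40 Tdp1-/- cells complemented with human TDP1, 400 cells/well, exposed to compounds plus 20 nM camptothecin for at least 48 h at 37 C; viability read as ATP content by CellTiter-Glo luminescence.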
* marks the source's active call; other numbers are inactive results; [ ] = remark or other dose. In the library only some 18% were active in any assay of this set; here they are far more common. Unless noted, calls follow the shape of the dose curve; as a rule, active = well fitted curve in the direction sought with a large enough effect; inconclusive = small, poorly fitted or top-dose-only effect, or another doubt; inactive = no such curve, though single readings can be large; an effect the other way counts as inactive or inconclusive. Unless noted, % is scaled to controls: 0 for no effect and ±100 for the full control effect.

Clc1cccc(-c2ccc(/C=N/n3cnnc3)o2)c1 was read as DT40 TDP1 no CPT -2.0%, IL-1B inflam inh -53.7*, RORgamma inh 34.1%, Gal4-VP16 FLuc 1.8%, LDHA inh -0.3 and DT40 TDP1 CPT 2.8%.
For O=C(O)c1cccc(-n2cccc2/C=C2/C(=O)N(Cc3ccc(F)cc3)C(=O)N2Cc2ccc(F)cc2)c1 the results were LDHA inh -6.8.
For CC(C)n1c(=S)[nH]c2cc(Cl)ccc21 the results were DT40 TDP1 no CPT inconclusive, IL-1B inflam inh 18.8, RORgamma inh inconclusive, Gal4-VP16 FLuc 20µM*, LDHA inh 2.7 and DT40 TDP1 CPT -18.9%.
For CCOC(=O)C1CCN(c2nc3ccccc3nc2C(C#N)C(=O)OCCOC)CC1 (stereo unspecified) the results were DT40 TDP1 no CPT inconclusive, IL-1B inflam inh -10.0, RORgamma inh -16.5%, Gal4-VP16 FLuc -2.6%, LDHA inh -2.3 and DT40 TDP1 CPT inconclusive.
`CCCC(=O)Nc1ccc2oc(-c3cc(F)c(F)cc3Cl)nc2c1` gave LDHA inh 6.2.
CC(Sc1nc2cc([N+](=O)[O-])ccc2n1-c1cccc(C(F)(F)F)c1)C(=O)NC(N)=O (stereo unspecified) was read as DT40 TDP1 no CPT inconclusive, IL-1B inflam inh 9.7, RORgamma inh 12.6µM*, Gal4-VP16 FLuc 20µM*, LDHA inh -2.8 and DT40 TDP1 CPT inconclusive.
Screening CC(C)c1cc(C(=O)O)c(O)c(C(C)C)c1 returned LDHA inh -1.7.
CC1(C)CC(=O)C2=C(C1)Oc1nc3ccccc3cc1C2C(C#N)C#N (stereo unspecified) was read as DT40 TDP1 no CPT 4.11µM*, IL-1B inflam inh -93.0*, RORgamma inh 3.16µM*, Gal4-VP16 FLuc inconclusive, LDHA inh -1.4 and DT40 TDP1 CPT 2.91µM*.
For COC(=O)c1ccc(CNC(=O)c2cccc(I)c2)cc1 the results were LDHA inh 2.1.
CCOC(=O)[C@]12CCC=C1N(Cc1ccc(Cl)cc1Cl)C(=O)[C@H](CC(=O)NCc1cccc3ccccc13)C2 was read as DT40 TDP1 no CPT 23.1µM*, IL-1B inflam inh -29.7, LDHA inh -0.8 and DT40 TDP1 CPT inconclusive.
`COc1ccc2c(ccc[n+]2CC(=O)c2ccc(C)cc2)c1` gave DT40 TDP1 no CPT 14.6µM*, IL-1B inflam inh -7.5, RORgamma inh 13.5%, Gal4-VP16 FLuc 2.1%, LDHA inh -7.9 and DT40 TDP1 CPT inconclusive.
CC(C)CN(CC(C)C)c1ccc(/C=C/c2ccnc3ccccc23)cc1 was read as DT40 TDP1 no CPT 17.8µM*, LDHA inh 4.0 and DT40 TDP1 CPT 12.6µM*.
CN(C)c1ccc(N=Nc2ccnc3ccccc23)cc1 was read as DT40 TDP1 no CPT 22.4µM*, LDHA inh 1.9 and DT40 TDP1 CPT inconclusive.
Screening CN(Cc1cccs1)C(=O)c1ccc2ccccc2c1 returned LDHA inh 2.0.
COc1ccc(N2CCN(C(=O)c3ccc(N4C(=O)NC5CC4(C)Oc4ccccc45)cc3)CC2)cc1 (stereo unspecified) was read as DT40 TDP1 no CPT inconclusive, IL-1B inflam inh inconclusive, RORgamma inh inconclusive, Gal4-VP16 FLuc -10.1%, LDHA inh 0.1 and DT40 TDP1 CPT 29.1µM*.
`CC1=C(C(=O)Nc2ccccc2)C(c2ccc(Br)cc2)NC(=S)N1` (stereo unspecified) gave LDHA inh 9.4.
OC(CN1c2ccccc2Sc2ccccc21)Cn1nnc2ccccc21 (stereo unspecified) was read as DT40 TDP1 no CPT 20.6µM*, IL-1B inflam inh inconclusive, RORgamma inh -24.9%, Gal4-VP16 FLuc 1.2%[0.365 µM], LDHA inh -2.7 and DT40 TDP1 CPT inconclusive.
For CCOC(=O)COC(=O)c1ccc(O)cc1 the results were DT40 TDP1 no CPT 2.6%, IL-1B inflam inh -11.2, RORgamma inh 33.6%, Gal4-VP16 FLuc 13.6%, LDHA inh -11.2 and DT40 TDP1 CPT -4.9%.
CCOC(=O)c1ccc(NC(=O)Cn2nc(C)n3cccc3c2=O)cc1 was read as LDHA inh 7.3.
Screening O=C(Nc1ccc2oc(-c3cccnc3)nc2c1)c1cc2ccccc2o1 returned DT40 TDP1 no CPT -27.9%, IL-1B inflam inh -8.2, RORgamma inh -0.8%, Gal4-VP16 FLuc -7.7%, LDHA inh -2.5 and DT40 TDP1 CPT inconclusive.
Cc1ccc(S(=O)(=O)Oc2ccccc2/C=N/N=C(N)N)cc1 was read as DT40 TDP1 no CPT 18.4µM*, IL-1B inflam inh -127.3*, RORgamma inh -3.8%, Gal4-VP16 FLuc -0.5%, LDHA inh 0.3 and DT40 TDP1 CPT inconclusive.
`O=C(O)c1cc(-c2ccc(/C=N/NC(=S)Nc3ccccc3)o2)ccc1Cl` gave DT40 TDP1 no CPT -18.0%, IL-1B inflam inh 30.0, RORgamma inh 11.2µM*, Gal4-VP16 FLuc 2.0%[10 µM], LDHA inh 9.6 and DT40 TDP1 CPT -5.1%.
`COc1ccc(-c2onc3ccc(Br)cc23)cc1OC` gave LDHA inh 29.1.
CCOCCCN(C(=O)Cn1nnc(-c2ccc(C)o2)n1)C(C(=O)NC1CCCC1)c1ccc(C)o1 (stereo unspecified) was read as DT40 TDP1 no CPT inconclusive, IL-1B inflam inh -51.9*, RORgamma inh 14.6%, Gal4-VP16 FLuc 6.7%, LDHA inh -1.4 and DT40 TDP1 CPT inconclusive.
CCOc1ccc(NC(=O)Cc2cc(Cl)c3c(c2)OCCCO3)cc1S(=O)(=O)N1CCCC1 was read as LDHA inh -13.9.
